Our source for the binding signal values is PMC7862700, “An all-to-all approach to the identification of sequence-specific readers for epigenetic DNA modifications on cytosine”.

Assay in all cases: DAPPL (digital affinity profiling via proximity ligation, sequencing); 10 mM Tris-HCl pH 7.5, 50 mM NaCl, 1 mM DTT, 4% glycerol, room temperature, 30 min; GST-TFs on glutathione beads, 16-mer random dsDNA library, 0.1% formaldehyde crosslink after washing; high values mean tight binding
The target of test [1] is T1, FEV (Homo sapiens, UniProt Q99581 1-238).
T1 sequence: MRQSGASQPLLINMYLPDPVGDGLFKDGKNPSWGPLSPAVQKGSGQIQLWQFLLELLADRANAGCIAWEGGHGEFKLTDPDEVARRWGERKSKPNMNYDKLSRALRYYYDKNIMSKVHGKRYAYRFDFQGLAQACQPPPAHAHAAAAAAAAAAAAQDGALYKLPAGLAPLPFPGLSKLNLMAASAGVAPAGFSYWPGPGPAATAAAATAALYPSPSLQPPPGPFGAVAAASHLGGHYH
The note with it: protein: recombinant; tags: N-terminal GST; dsDNA, one strand shown. In short, it runs like this:
(§1)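 Binding signal is each hexamer's read frequency for a factor divided by its frequency in the tag-only sample. The factors were GST-fused human transcription factors from yeast, captured on glutathione beads, DNA-barcoded and pooled with that sample. Pools were incubated with 200 nmole of a random double-stranded 16-mer DNA library in Tris/NaCl/DTT/glycerol buffer at room temperature for 30 min, then washed, crosslinked with 0.1% formaldehyde, proximity-ligated with BsaI/T4 ligase (1 h, 37 °C), PCR-amplified and sequenced on an Illumina NextSeq500.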

For test [2], the target named is ETV5 (Homo sapiens, UniProt P41161 1-510). The conditions noted are these: protein: recombinant; tags: N-terminal GST; dsDNA, one strand shown. In short, it runs like this:
as §1

In test [3] the target is HSF1 (Homo sapiens, UniProt Q00613 1-529). The conditions noted are these: protein: recombinant; tags: N-terminal GST; chain copies: 3; dsDNA, one strand shown. A digest of the protocol:
as §1

Test [4] addresses T2, SPIC (Homo sapiens, UniProt Q8N5J4 1-248).
T2 sequence: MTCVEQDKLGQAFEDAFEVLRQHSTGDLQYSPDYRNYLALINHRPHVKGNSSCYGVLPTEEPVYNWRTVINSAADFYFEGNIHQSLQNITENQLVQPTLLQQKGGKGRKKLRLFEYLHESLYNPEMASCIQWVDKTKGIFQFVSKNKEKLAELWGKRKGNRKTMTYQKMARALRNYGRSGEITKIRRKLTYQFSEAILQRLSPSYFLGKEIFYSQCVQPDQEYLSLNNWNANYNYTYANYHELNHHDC
The note with it: protein: recombinant; tags: N-terminal GST; dsDNA, one strand shown. In short, it runs like this:
as §1

The target in test [5] is ELF4 (Homo sapiens, UniProt Q99607 1-663). The conditions noted are these: protein: recombinant; tags: N-terminal GST; dsDNA, one strand shown. A digest of the protocol:
as §1

The target of test [6] is T3, ELK4 (Homo sapiens, UniProt P28324-2 1-405).
T3 sequence: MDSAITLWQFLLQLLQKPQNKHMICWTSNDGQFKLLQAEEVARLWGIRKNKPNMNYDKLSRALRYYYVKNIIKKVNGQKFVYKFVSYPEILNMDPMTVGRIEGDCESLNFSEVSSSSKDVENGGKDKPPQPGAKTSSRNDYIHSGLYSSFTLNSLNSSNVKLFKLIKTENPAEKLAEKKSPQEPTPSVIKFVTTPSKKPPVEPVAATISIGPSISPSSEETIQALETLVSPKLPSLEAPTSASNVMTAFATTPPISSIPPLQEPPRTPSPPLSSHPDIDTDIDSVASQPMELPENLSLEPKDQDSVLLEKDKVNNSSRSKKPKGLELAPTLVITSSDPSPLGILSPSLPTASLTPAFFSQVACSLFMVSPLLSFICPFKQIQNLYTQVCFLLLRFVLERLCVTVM
The note with it: protein: recombinant; tags: N-terminal GST; dsDNA, one strand shown. In short, it runs like this:
as §1

In test [7] the target is T4, ETV2 (Homo sapiens, UniProt O00321 1-342).
T4 sequence: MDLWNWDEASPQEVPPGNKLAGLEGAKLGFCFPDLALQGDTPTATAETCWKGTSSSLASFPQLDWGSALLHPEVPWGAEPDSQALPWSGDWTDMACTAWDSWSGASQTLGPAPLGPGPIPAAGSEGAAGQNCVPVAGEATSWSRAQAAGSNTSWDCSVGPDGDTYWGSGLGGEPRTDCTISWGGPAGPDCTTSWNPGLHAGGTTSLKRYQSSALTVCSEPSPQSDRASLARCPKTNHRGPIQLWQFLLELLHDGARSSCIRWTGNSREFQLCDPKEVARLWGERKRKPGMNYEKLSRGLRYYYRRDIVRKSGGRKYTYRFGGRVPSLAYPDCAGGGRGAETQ
The conditions noted are these: protein: recombinant; tags: N-terminal GST; dsDNA, one strand shown. In short, it runs like this:
as §1

In test [8] the target is T5, ELF3 (Homo sapiens, UniProt P78545 1-371).
T5 sequence: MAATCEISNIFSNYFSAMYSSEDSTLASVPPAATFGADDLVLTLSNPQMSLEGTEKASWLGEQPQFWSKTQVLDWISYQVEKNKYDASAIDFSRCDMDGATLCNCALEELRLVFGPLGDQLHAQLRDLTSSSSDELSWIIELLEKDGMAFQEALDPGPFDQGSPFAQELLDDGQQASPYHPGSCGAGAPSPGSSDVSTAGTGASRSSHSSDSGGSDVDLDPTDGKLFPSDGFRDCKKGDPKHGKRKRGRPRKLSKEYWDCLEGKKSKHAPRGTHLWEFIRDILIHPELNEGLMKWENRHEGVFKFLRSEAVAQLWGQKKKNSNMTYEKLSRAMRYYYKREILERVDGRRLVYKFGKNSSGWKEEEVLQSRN
The conditions noted are these: protein: recombinant; tags: N-terminal GST; dsDNA, one strand shown. A digest of the protocol:
as §1

Test [9] deals with CRX (Homo sapiens, UniProt O43186 1-299). The conditions noted are these: protein: recombinant; tags: N-terminal GST; dsDNA, one strand shown. A digest of the protocol:
as §1

Test [10] concerns the target ETV1 (Homo sapiens, UniProt P50549 1-477). The conditions noted are these: protein: recombinant; tags: N-terminal GST; dsDNA, one strand shown. In short, it runs like this:
as §1

Test [11] addresses T6, ERF (Homo sapiens, UniProt P50548 1-548).
T6 sequence: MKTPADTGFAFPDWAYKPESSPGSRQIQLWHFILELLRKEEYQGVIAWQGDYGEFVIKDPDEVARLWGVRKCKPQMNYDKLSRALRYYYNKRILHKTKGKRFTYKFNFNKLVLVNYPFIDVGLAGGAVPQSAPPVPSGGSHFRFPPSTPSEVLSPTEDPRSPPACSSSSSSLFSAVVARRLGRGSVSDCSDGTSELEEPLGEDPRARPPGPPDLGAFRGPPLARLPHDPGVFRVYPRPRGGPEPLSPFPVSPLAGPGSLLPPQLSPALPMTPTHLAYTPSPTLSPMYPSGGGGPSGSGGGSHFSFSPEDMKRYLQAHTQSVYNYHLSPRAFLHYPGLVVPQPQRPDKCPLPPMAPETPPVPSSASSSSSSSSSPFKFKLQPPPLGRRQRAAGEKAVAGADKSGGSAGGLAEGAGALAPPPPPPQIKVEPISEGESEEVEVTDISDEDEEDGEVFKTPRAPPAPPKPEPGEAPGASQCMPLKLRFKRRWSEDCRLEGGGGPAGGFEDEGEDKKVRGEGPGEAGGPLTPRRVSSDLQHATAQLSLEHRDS
The conditions noted are these: protein: recombinant; tags: N-terminal GST; dsDNA, one strand shown. A digest of the protocol: as §1

Test [12] addresses T7, ETV3L (Homo sapiens, UniProt Q6ZN32 1-361).
T7 sequence: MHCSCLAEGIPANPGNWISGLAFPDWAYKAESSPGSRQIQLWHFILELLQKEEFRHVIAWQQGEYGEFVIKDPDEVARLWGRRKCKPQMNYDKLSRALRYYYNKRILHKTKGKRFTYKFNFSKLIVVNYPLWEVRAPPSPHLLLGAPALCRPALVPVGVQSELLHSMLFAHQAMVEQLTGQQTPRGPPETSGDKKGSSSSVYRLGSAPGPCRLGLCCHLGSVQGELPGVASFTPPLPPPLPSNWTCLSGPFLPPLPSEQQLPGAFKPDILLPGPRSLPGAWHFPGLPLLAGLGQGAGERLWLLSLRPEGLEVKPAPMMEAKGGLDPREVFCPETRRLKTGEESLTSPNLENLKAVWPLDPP
The note with it: protein: recombinant; tags: N-terminal GST; dsDNA, one strand shown. In short, it runs like this: as §1

For test [13], the target named is T8, ETS2 (Homo sapiens, UniProt P15036 1-469).
T8 sequence: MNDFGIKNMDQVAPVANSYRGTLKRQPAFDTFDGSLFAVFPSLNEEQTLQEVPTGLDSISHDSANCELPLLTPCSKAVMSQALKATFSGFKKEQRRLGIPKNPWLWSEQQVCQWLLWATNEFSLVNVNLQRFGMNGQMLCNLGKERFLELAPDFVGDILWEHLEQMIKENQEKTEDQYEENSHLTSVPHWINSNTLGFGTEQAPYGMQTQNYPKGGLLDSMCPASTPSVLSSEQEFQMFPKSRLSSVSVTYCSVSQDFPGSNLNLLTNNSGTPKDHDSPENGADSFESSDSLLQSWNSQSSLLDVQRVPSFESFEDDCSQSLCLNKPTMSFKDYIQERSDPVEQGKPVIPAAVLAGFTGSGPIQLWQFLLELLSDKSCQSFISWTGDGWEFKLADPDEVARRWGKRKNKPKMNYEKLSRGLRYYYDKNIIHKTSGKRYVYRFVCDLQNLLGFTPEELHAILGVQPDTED
The note with it: protein: recombinant; tags: N-terminal GST; dsDNA, one strand shown. In short, it runs like this:
as §1

Test [14] concerns the target T9, SPDEF (Homo sapiens, UniProt O95238 1-335).
T9 sequence: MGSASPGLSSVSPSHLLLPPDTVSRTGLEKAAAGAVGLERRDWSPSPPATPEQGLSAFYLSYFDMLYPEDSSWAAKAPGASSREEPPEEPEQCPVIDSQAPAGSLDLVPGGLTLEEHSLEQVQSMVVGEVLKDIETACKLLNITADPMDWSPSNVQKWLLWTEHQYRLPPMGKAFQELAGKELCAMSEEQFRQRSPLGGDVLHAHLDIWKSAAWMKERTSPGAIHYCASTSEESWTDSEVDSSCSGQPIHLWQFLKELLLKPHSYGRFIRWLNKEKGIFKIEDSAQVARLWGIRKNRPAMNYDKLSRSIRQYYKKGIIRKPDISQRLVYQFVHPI
The note with it: protein: recombinant; tags: N-terminal GST; dsDNA, one strand shown. A digest of the protocol:
as §1

Test [15] concerns the target T10, ETV7 (Homo sapiens, UniProt Q9Y603 1-341).
T10 sequence: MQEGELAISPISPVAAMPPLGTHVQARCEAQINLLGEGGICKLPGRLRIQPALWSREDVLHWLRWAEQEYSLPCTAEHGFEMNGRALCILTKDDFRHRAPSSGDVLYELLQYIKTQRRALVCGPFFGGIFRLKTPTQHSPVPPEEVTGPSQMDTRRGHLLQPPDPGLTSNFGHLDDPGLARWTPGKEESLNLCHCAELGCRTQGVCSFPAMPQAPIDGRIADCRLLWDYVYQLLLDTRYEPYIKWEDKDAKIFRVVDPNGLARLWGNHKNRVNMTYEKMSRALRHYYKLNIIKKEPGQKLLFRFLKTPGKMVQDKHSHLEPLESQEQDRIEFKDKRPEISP
The conditions noted are these: protein: recombinant; tags: N-terminal GST; dsDNA, one strand shown. In short, it runs like this: as §1

In test [16] the target is T11, ELF5 (Homo sapiens, UniProt Q9UKW6-2 1-255).
T11 sequence: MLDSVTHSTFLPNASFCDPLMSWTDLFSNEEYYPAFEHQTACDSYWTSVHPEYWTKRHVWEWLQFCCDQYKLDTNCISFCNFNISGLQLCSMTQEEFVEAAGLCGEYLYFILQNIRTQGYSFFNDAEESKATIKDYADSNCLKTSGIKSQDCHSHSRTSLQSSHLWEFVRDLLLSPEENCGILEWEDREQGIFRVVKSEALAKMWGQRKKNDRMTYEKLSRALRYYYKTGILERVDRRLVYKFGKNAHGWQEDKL
The conditions noted are these: protein: recombinant; tags: N-terminal GST; dsDNA, one strand shown. A digest of the protocol:
as §1

The target in test [17] is T12, ETV3 (Homo sapiens, UniProt P41162-2 1-143).
T12 sequence: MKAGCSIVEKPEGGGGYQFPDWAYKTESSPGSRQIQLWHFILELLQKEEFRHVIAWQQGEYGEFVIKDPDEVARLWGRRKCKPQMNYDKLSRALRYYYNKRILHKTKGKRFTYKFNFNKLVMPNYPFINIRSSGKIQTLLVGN
The note with it: protein: recombinant; tags: N-terminal GST; dsDNA, one strand shown. A digest of the protocol:
as §1

The target in test [18] is ETV6 (Homo sapiens, UniProt P41212 1-452). The note with it: protein: recombinant; tags: N-terminal GST; dsDNA, one strand shown. A digest of the protocol: as §1
ETV6, sequence (P41212 whole entry): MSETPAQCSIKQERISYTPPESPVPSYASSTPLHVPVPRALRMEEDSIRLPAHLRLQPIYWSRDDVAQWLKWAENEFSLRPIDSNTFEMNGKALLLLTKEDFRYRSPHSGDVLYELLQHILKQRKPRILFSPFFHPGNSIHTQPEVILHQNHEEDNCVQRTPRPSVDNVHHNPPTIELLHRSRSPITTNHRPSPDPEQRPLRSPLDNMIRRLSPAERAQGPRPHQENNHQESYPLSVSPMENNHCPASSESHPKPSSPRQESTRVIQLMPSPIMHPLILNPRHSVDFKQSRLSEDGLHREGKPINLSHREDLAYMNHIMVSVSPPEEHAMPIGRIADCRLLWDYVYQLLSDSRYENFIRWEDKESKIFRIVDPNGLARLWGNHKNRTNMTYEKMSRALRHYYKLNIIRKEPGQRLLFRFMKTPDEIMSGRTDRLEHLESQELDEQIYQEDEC

ETV1, sequence (P50549 whole entry): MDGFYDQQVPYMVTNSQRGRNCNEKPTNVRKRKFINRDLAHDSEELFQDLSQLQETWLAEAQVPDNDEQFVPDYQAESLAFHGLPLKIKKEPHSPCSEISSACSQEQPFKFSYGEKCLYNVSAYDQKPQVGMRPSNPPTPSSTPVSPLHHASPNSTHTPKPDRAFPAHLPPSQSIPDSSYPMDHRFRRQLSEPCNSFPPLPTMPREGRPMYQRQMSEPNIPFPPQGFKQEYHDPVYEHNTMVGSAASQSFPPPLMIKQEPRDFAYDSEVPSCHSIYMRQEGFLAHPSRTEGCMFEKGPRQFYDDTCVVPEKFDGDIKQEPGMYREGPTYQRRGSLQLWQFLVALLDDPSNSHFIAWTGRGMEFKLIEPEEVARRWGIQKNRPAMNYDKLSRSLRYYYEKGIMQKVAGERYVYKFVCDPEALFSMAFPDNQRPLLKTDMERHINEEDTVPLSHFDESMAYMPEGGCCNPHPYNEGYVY
ELF4, sequence (Q99607 whole entry): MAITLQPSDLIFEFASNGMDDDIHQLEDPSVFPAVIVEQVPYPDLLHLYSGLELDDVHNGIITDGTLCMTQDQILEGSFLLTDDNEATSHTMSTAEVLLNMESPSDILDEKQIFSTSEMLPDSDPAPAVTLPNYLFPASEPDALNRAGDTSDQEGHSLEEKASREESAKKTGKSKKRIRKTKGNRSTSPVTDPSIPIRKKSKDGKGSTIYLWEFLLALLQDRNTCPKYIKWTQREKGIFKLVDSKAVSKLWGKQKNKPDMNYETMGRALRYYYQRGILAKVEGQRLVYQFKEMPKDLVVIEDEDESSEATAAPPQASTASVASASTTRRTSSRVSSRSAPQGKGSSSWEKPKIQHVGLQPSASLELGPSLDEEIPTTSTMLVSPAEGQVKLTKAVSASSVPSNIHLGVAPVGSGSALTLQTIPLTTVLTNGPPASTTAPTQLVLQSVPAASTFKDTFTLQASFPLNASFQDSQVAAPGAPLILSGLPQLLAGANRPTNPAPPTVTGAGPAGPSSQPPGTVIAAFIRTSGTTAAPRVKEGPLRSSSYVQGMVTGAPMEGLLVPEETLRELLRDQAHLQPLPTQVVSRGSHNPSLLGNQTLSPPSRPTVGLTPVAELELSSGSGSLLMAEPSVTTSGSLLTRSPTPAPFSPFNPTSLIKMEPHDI
ETV5, sequence (P41161 whole entry): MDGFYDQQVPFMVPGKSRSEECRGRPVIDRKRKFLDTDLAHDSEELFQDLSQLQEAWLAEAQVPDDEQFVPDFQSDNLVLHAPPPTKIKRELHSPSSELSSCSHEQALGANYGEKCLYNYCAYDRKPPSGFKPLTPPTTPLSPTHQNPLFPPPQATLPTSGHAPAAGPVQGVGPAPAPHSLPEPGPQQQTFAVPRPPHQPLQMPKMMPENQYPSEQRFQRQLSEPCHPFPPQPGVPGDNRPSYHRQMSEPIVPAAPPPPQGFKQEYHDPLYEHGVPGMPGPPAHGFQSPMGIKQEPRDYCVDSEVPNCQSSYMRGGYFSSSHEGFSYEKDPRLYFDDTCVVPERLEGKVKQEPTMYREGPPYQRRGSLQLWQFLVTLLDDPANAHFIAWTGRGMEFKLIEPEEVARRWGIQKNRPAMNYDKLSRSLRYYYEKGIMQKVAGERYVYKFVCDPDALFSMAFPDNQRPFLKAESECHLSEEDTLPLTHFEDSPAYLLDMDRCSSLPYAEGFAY
HSF1, sequence (Q00613 whole entry): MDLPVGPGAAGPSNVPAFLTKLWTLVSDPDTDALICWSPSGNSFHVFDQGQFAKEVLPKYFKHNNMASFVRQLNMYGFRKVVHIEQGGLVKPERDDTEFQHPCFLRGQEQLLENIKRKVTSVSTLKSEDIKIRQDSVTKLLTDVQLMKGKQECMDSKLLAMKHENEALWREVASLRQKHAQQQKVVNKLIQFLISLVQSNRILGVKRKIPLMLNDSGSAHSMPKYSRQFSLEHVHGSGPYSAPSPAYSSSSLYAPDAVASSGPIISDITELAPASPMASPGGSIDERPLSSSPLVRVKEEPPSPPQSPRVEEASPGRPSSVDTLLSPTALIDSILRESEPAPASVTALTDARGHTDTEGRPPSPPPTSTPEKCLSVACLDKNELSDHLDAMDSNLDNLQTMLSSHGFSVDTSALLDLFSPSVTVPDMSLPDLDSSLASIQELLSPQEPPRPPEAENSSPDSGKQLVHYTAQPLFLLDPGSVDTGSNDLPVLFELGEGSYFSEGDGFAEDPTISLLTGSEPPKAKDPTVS
CRX, sequence (O43186 whole entry): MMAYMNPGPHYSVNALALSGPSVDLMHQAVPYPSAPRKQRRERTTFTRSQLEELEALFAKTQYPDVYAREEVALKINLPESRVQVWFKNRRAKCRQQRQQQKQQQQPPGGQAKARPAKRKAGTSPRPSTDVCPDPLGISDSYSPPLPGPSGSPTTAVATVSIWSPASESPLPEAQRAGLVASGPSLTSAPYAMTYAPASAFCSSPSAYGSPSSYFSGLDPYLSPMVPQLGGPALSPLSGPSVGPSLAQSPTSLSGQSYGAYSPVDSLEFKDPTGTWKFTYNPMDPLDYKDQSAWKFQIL

For CCGCAT, the binding signal in test [1] is 1.49 fold enrichment (6-mer frequency, TF over GST control); in [2], 1.65 fold enrichment (6-mer frequency, TF over GST control); in test [3], 1.13 fold enrichment (6-mer frequency, TF over GST control); in test [4], 1.53 fold enrichment (6-mer frequency, TF over GST control); in [5], 1.62 fold enrichment (6-mer frequency, TF over GST control); in test [6], 1.31 fold enrichment (6-mer frequency, TF over GST control). In addition, the binding signal is 1.52 fold enrichment (6-mer frequency, TF over GST control) in test [7]; 1.95 fold enrichment (6-mer frequency, TF over GST control) in [8]; 1.19 fold enrichment (6-mer frequency, TF over GST control) in test [9]; 1.59 fold enrichment (6-mer frequency, TF over GST control) in test [10]; 1.46 fold enrichment (6-mer frequency, TF over GST control) in test [11]; 1.6 fold enrichment (6-mer frequency, TF over GST control) in test [12]. Also, the binding signal in test [13] is 1.56 fold enrichment (6-mer frequency, TF over GST control); in test [14] it was 1.64 fold enrichment (6-mer frequency, TF over GST control); in test [15], 1.44 fold enrichment (6-mer frequency, TF over GST control); in [16], 1.75 fold enrichment (6-mer frequency, TF over GST control); in test [17], 1.57 fold enrichment (6-mer frequency, TF over GST control); in test [18], 1.59 fold enrichment (6-mer frequency, TF over GST control).
